Experimental data as given in PubChem BioAssay AID652233 (Johns Hopkins Ion Channel Center, 2013).
Screen size: about 2,300 compounds; fewer than 10 were called active.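 The calls were made as follows: active = yellow fluorescent protein signal ratio exceeding the buffer control mean by over 5 SD of those controls; inactive = the rest.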 These entries were drawn from the full list.

Assay: nonspecific effects on YFP-HEK293 ionomycin response – cell-based, parental YFP-HEK293, YFP quench, counter-screen for TMEM16A inhibitor project (AID 652233);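 also: ratio is mean of duplicate wells from kinetic YFP trace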
Details: parental YFP-HEK293, iodide YFP quench, at 10 µM
In the case of `Cc1nc2ccccc2cc1OCc1ccc(F)cc1`, the YFP ratio F(max-min)/F0 is reported as -0.66 (inactive).
With `CCCCNC(=O)CSc1nc2n[nH]c(C)c2c(=N)n1-c1cccc(Cl)c1C` the YFP ratio F(max-min)/F0 was -0.786 (inactive).
For `c1ccc(-c2nnc(SCc3nc4ccccc4[nH]3)o2)cc1`, the YFP ratio F(max-min)/F0 was -1.02 (inactive).
For `COc1ccc(OCC(=O)NCCc2ccc(S(N)(=O)=O)cc2)cc1`, the YFP ratio F(max-min)/F0 was -0.874 (inactive).
For `COc1ccc(S(=O)(=O)NCCCCOc2ccc(Cl)cc2)cc1`, the YFP ratio F(max-min)/F0 was -1.14 (inactive).
For `O=C(CNCCC1=CCCCC1)Nc1ccccc1N1CCCCCC1`, the YFP ratio F(max-min)/F0 was -1.09 (inactive).
With `CN(c1cccc(NC(=O)c2ccc(CN3CCc4ccccc4C3)cc2)c1)S(C)(=O)=O` the YFP ratio F(max-min)/F0 was -0.916 (inactive).
In the case of `Cc1ccc(-n2ncc3c(N4CCN(c5ccc(F)cc5)CC4)ncnc32)c(C)c1`, the YFP ratio F(max-min)/F0 is reported as -0.733 (inactive).
With `CCCCCc1ccc(-c2ccc(C(=O)O)cc2)nc1` the YFP ratio F(max-min)/F0 was -0.857 (inactive).
For `O=C(Nc1cccc(S(=O)(=O)Nc2ccc(Cl)cc2)c1)c1ccc2c(c1)OCCO2`, the YFP ratio F(max-min)/F0 was -1.08 (inactive).
For `S=C(NCc1ccc(Cl)cc1)NC12CC3CC(CC(C3)C1)C2`, the YFP ratio F(max-min)/F0 was -1.22 (inactive).
In the case of `Cc1nc(C)c(-c2csc(NCCc3ccccc3)n2)s1`, the YFP ratio F(max-min)/F0 is reported as -0.901 (inactive).
With `Cc1cc(C)cc(NS(=O)(=O)c2ccc(Oc3ncc(C(F)(F)F)cc3Cl)cc2)c1` the YFP ratio F(max-min)/F0 was -0.961 (inactive).
In the case of `N#Cc1nc(COc2ccc(-c3ccccc3)cc2)oc1NCc1cccnc1`, the YFP ratio F(max-min)/F0 is reported as -0.991 (inactive).
With `Cn1c(=O)n(C)c2cc(S(=O)(=O)N3CCCc4ccccc43)ccc21` the YFP ratio F(max-min)/F0 was -1.35 (inactive).
In the case of `COc1ccc(CNc2nnnn2C)cc1`, the YFP ratio F(max-min)/F0 is reported as -0.894 (inactive).
In the case of `O=C1c2ccccc2C(Nc2ccc3c(c2)OCCO3)N1Cc1ccco1` (centres undefined), the YFP ratio F(max-min)/F0 is reported as -0.965 (inactive).
In the case of `O=C(COC(=O)CCc1c[nH]c(=O)[nH]1)Nc1ccccc1Cl`, the YFP ratio F(max-min)/F0 is reported as -0.772 (inactive).
With `N#CC1=C(SCc2ccccc2)NC(=O)C(C#N)C12CCCC2` (centres undefined) the YFP ratio F(max-min)/F0 was -0.894 (inactive).
With `O=C(COc1ccccc1)NCc1ccc2c(c1)OCO2` the YFP ratio F(max-min)/F0 was -1.01 (inactive).
In the case of `S=C(NCc1cccs1)Nc1ccc(Cl)cc1`, the YFP ratio F(max-min)/F0 is reported as -1.2 (inactive).
For `Cc1ccc(C)c(N2CCN(S(=O)(=O)c3ccc4c(c3)oc(=O)n4C)CC2)c1`, the YFP ratio F(max-min)/F0 was -1.24 (inactive).
In the case of `Cc1cc(C=O)c(C)n1-c1ccc(NC2CCCCC2)c([N+](=O)[O-])c1`, the YFP ratio F(max-min)/F0 is reported as -0.94 (inactive).
With `CC(=O)c1c(C)[nH]c(C(=O)COC(=O)c2cccc(S(=O)(=O)N(C)c3ccccc3)c2)c1C` the YFP ratio F(max-min)/F0 was -1.08 (inactive).
For `O=C(Nc1nc(-c2ccc3c(c2)OCO3)cs1)c1ccncc1`, the YFP ratio F(max-min)/F0 was -0.891 (inactive).
For `CC(NC(=O)c1ccco1)C(=O)Nc1nc(-c2ccccn2)cs1` (centres undefined), the YFP ratio F(max-min)/F0 was -1.13 (inactive).
With `Cc1ccc(N2C(=O)S/C(=C/c3cn(C)c4ccccc34)C2=O)cc1` the YFP ratio F(max-min)/F0 was -0.76 (inactive).
In the case of `COc1ccc(CN(C)C(=O)CC(c2ccccc2)c2ccccc2)cc1`, the YFP ratio F(max-min)/F0 is reported as -1.04 (inactive).
With `CCOC(=O)N1CCN(C(=O)c2ccc3c(c2)N(Cc2ccc(C)cc2)CCS3)CC1` the YFP ratio F(max-min)/F0 was -1.18 (inactive).
With `Cc1noc(C)c1COC(=O)c1cc2ccccc2cc1O` the YFP ratio F(max-min)/F0 was -0.996 (inactive).
With `COc1ccc2[nH]cc(/C=C(/C#N)S(=O)(=O)c3ccccc3)c2c1` the YFP ratio F(max-min)/F0 was -1.14 (inactive).
In the case of `O=C(N/N=C/c1cc(Cl)cc([N+](=O)[O-])c1O)C(O)(c1ccccc1)c1ccccc1`, the YFP ratio F(max-min)/F0 is reported as -0.984 (inactive).
With `Cc1ccc2c(c1)N(S(=O)(=O)c1cc(-c3cc(C)no3)ccc1C)CCO2` the YFP ratio F(max-min)/F0 was -0.714 (inactive).
In the case of `COc1ccc(CCC(=O)c2ccc(OC)cc2)cc1`, the YFP ratio F(max-min)/F0 is reported as -1.35 (inactive).
For `Cc1ccc(-c2noc(CSc3nnnn3-c3ccccc3)n2)cc1`, the YFP ratio F(max-min)/F0 was -0.963 (inactive).
In the case of `CC(C)(C)C(=O)/C(C#N)=C/c1ccc(O)cc1`, the YFP ratio F(max-min)/F0 is reported as -1.08 (inactive).
In the case of `COC(=O)c1ccc(COC(=O)c2c(C)nn(Cc3ccccc3Cl)c2Cl)o1`, the YFP ratio F(max-min)/F0 is reported as -1.29 (inactive).
With `CC1=NN(c2cccc(Cl)c2)C(=O)C12CC(C)=C(C)CS2` (centres undefined) the YFP ratio F(max-min)/F0 was -1.3 (inactive).
In the case of `CCOC(=O)c1cccc(NC(=O)CCn2nnc3ccccc32)c1`, the YFP ratio F(max-min)/F0 is reported as -1.02 (inactive).
With `C=C(C)Cn1c(C)cc(C)c(S(=O)(=O)c2ccccc2C)c1=O` the YFP ratio F(max-min)/F0 was -0.995 (inactive).
For `Cc1nc2c(C(=O)NCc3ccc4c(c3)OCO4)c[nH]n2c(=O)c1Cc1ccccc1F`, the YFP ratio F(max-min)/F0 was -1.21 (inactive).
For `COC(=O)c1ccc(NC(=O)c2ccccc2NS(=O)(=O)c2ccccc2)cc1`, the YFP ratio F(max-min)/F0 was -0.979 (inactive).
In the case of `O=C(NC(=S)Nc1ccccc1C(=O)O)c1ccc(-c2ccc(Br)cc2)o1`, the YFP ratio F(max-min)/F0 is reported as -1.06 (inactive).
For `CN1c2ccc(C=O)c3c(C=O)ccc(c23)N(C)C1(C)C`, the YFP ratio F(max-min)/F0 was -1 (inactive).
With `Cc1ccccc1-n1nnnc1SCCCC(=O)c1ccc(F)cc1` the YFP ratio F(max-min)/F0 was -1.2 (inactive).
In the case of `Cc1ccc(F)cc1NC(=O)Cc1nn(C)c(=O)c2ccccc12`, the YFP ratio F(max-min)/F0 is reported as -1.06 (inactive).
In the case of `CC(C)CNC(=S)NNC(=O)c1nn(C)cc1Cl`, the YFP ratio F(max-min)/F0 is reported as -0.979 (inactive).
For `Cc1ccc(-n2[nH]c(C)c(/C=N/N3C(=O)c4cccc5cccc(c45)C3=O)c2=O)cc1`, the YFP ratio F(max-min)/F0 was -0.991 (inactive).
For `Cc1nc(SCC(=O)N2CCc3ccccc3C2)c2c(C)c(C)sc2n1`, the YFP ratio F(max-min)/F0 was -1.07 (inactive).
In the case of `CSc1nsc(NC(=O)Nc2ccccc2)n1`, the YFP ratio F(max-min)/F0 is reported as -0.839 (inactive).
For `CCOC(=O)N1CC=C2C(C#N)=C(N)C(C#N)(C#N)[C@H](c3cccs3)[C@H]2C1`, the YFP ratio F(max-min)/F0 was -1.01 (inactive).
With `CCC(=O)Nc1ccc2nc(C)n(Cc3ccccc3Cl)c(=O)c2c1` the YFP ratio F(max-min)/F0 was -1.04 (inactive).
For `Cc1cccc(N=Nc2c(O)[nH]c3ccc(F)cc23)c1`, the YFP ratio F(max-min)/F0 was -0.957 (inactive).
For `COc1cccc(CNS(=O)(=O)c2ccc3c(c2)CC(C)N3C(=O)C2CCC2)c1` (centres undefined), the YFP ratio F(max-min)/F0 was -1.01 (inactive).
In the case of `C=CCn1c(SCC(=O)Nc2nc3ccccc3s2)nnc1-c1ccccc1O`, the YFP ratio F(max-min)/F0 is reported as -1.05 (inactive).
In the case of `Fc1ccc(CSc2nnc(-c3cc4c(s3)-c3ccccc3CC4)o2)cc1`, the YFP ratio F(max-min)/F0 is reported as -0.984 (inactive).
In the case of `O=C(CSCc1ccc(Cl)cc1)N1CCN(Cc2ccc3c(c2)OCO3)CC1`, the YFP ratio F(max-min)/F0 is reported as -1.19 (inactive).
With `CSc1cccc(NC(=S)N(C(C)C)C(C)c2ccccn2)c1` (centres undefined) the YFP ratio F(max-min)/F0 was -0.907 (inactive).
In the case of `CCCCn1ccnc1C(=O)c1cccc(S(=O)(=O)N2c3ccccc3CC2C)c1` (centres undefined), the YFP ratio F(max-min)/F0 is reported as -1.39 (inactive).
